Screening data (PubChem)
Compounds with a hit are over-represented: about 1.1% of the library has one in this group of screens.
COUP-TFII inh = NR2F2 (human) inhibition, primary screen; P24468; HEK293T NGFI-A luciferase reporter, luminescence; inhibition, % at 8.6 µM; 0.7% of 370,000 active;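 active = inhibition above a per-plate cutoff, mean inhibition of test wells between control levels plus 3 SD, cut at about 38% in these data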;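 also: cells cotransfected with COUP-TFII expression vector driving the NGFI-A reporter; 0% = median of COUP-TF2 test wells and 100% = reporter-only cells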
Target sequence (P24468 whole entry, looked up): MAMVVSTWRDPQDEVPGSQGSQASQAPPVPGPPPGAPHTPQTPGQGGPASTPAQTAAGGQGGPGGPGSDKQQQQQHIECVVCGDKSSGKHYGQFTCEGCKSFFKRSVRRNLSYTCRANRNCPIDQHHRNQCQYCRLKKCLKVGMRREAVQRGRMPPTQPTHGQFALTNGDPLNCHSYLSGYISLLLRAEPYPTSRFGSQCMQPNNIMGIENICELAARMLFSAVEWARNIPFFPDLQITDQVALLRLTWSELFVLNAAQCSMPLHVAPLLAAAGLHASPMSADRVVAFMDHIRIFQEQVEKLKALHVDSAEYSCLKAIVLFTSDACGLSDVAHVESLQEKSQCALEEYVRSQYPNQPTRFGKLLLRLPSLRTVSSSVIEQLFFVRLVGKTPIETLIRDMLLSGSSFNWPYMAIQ
LRH-1 inv ag = NR5A2 inverse agonism in reporter assay | O00482 | HEK293T StAR-luciferase reporter, LRH-1 transfected, 24 h | inhibition, % at 3.6 µM | 0.13% of 360,000 active | AID 602396;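 active = inhibition above the mean inhibition of all tested compounds plus 3 SD, cut at about 73% in these data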;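 also: 0% = DMSO wells and 100% = reporter-only cells lacking LRH-1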
SRC2 inh = human SRC2 (NCOA2) inhibition | inhibition, % at 9 µM | HEK293 GAL4-SRC2 luciferase reporter, luminescence | 0.17% of 370,000 active;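 active = inhibition above the mean inhibition of all tested compounds plus 3 SD, set per campaign, cut at about 52% in these data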;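 also: 0% = DMSO treated cells and 100% = cells given Gossypol at 36 µM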
NCOA1 inh = inhibits human SRC1 coactivator | Q15788 | HEK293 GAL4-SRC1 luciferase reporter, luminescence | inhibition, % at 3.6 µM | 0.12% of 360,000 active | AID 588354;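 active = inhibition above the campaign mean plus 3 SD, with each screening campaign given its own cutoff, cut at about 60% in these data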;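 also: 0% = DMSO treated cells and 100% = gossypol at 36 µM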
GalR3 antagonist = antagonists of human GalR3; 0.44% of 360,000 active; inhibition, % at 3 µM; O60755; HEK293 GalR3-CNG cAMP membrane potential fluorescence; galR3 body fused to GalR1 C-terminus;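 active = inhibition above the screen-wide average plus 3 SD, cut at about 13% in these data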;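 also: forskolin and galanin both at EC90 stimulate the cells; cAMP rise reported by CNG channel membrane potential dye signal; 0% = forskolin plus galanin with DMSO and 100% = forskolin alone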
SRC3 inh = inhibits human SRC3 coactivator; inhibition, % at 3.6 µM; 0.17% of 360,000 active; AID 588352; HEK293 GAL4-SRC3 luciferase reporter, luminescence; Q9Y6Q9;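 active = inhibition above a per-campaign cutoff, the mean of all compounds plus 3 SD, cut at about 60% in these data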;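 also: 0% = DMSO-treated cells and 100% = gossypol-treated cells at 36 µM; higher means less SRC3-driven luciferase light from the GAL4 reporter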
Gal4-VP16 ctr = counter-screen for COUP-TFII antagonists: inhibitors of VP16; 25% of 2,500 active; shares compounds with COUP-TFII inh; HEK293 Gal4-VP16 luciferase reporter, luminescence; inhibition, % at 8.5 µM; in the data active = inhibition above about 13%
NR2F2 inh conf = COUP-TFII (NR2F2) inhibition, confirmation assay; shares compounds with COUP-TFII inh; HEK293 NGFI-A luciferase reporter, luminescence; inhibition, % at 8.5 µM; 45% of 2,500 active;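 active = mean inhibition over three repeats above a set limit taken from the earlier primary screen, cut at about 38% in these data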;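 also: 100% = cells given the luciferase reporter alone without the COUP-TF2 vector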
The depositor's hits bear a star.

Results for C=C1C(=O)O[C@@H]2C[C@@H](C)[C@@H]3C=CC(=O)[C@@]3(C)[C@@H](OC(=O)CC(=O)O[C@H]3[C@@H]4C(=C)C(=O)O[C@@H]4C[C@@H](C)[C@@H]4C=CC(=O)[C@]43C)[C@H]12 ?
COUP-TFII inh: 98*; LRH-1 inv ag: 87*; SRC2 inh: 94*; NCOA1 inh: 66*; GalR3 antagonist: -8; SRC3 inh: 74*; Gal4-VP16 ctr: 96*; NR2F2 inh conf: 109*

Results for COC(=O)[C@@H]1[C@@H](C(=O)OC)C2(c3ccccc3-c3ccccc32)N(c2ccc(Cl)cc2)N1C#N ?
COUP-TFII inh: 47*; LRH-1 inv ag: 13; SRC2 inh: 12; NCOA1 inh: 7; GalR3 antagonist: 12; SRC3 inh: 48; Gal4-VP16 ctr: 50*; NR2F2 inh conf: 47*

What do the screens show for `ClC1=C(Cl)C2(Cl)C3C(Cl)C=CC3C1(Cl)C2(Cl)Cl` (stereo unspecified)?
COUP-TFII inh: 7; LRH-1 inv ag: -14; SRC2 inh: -29; NCOA1 inh: -3; GalR3 antagonist: 0; SRC3 inh: 2

What do the screens show for `Cn1nc(-c2ccc(OCC(=O)N3CCN(Cc4ccccc4)CC3)cc2)c2ccccc2c1=O`?
COUP-TFII inh: 55*; LRH-1 inv ag: 38; SRC2 inh: 14; NCOA1 inh: -3; GalR3 antagonist: -5; SRC3 inh: 8; Gal4-VP16 ctr: 6; NR2F2 inh conf: 36

Results for C[C@H]1C[C@@H](C)C(=O)[C@@H]([C@H](O)CC2CC(=O)NC(=O)C2)C1 ?
COUP-TFII inh: 85*; LRH-1 inv ag: 103*; SRC2 inh: 72*; NCOA1 inh: 92*; GalR3 antagonist: -7; SRC3 inh: 93*; Gal4-VP16 ctr: 6; NR2F2 inh conf: 70*

How did COC(=O)C1=C(c2ccc(OC)c(OC)c2)C[C@@H]2CC[C@H]1N2C(=O)N1CCC(O)CC1 do in these assays?
COUP-TFII inh: -1; LRH-1 inv ag: -15; SRC2 inh: -2; NCOA1 inh: -14; GalR3 antagonist: -5; SRC3 inh: -4

What do the screens show for `COC(=O)C1=C(c2ccc(-c3ccccc3)c(F)c2)C[C@@H]2CC[C@H]1N2C(=O)N1CCOCC1`?
COUP-TFII inh: 71*; LRH-1 inv ag: 40; SRC2 inh: 25; NCOA1 inh: 29; GalR3 antagonist: -1; SRC3 inh: 30; Gal4-VP16 ctr: -9; NR2F2 inh conf: 36

How did CCN(CC)C1=NC(=[N+](CC)CC)c2ccccc21 do in these assays?
COUP-TFII inh: 45*; LRH-1 inv ag: 55; SRC2 inh: 31; NCOA1 inh: 40; GalR3 antagonist: -4; SRC3 inh: 27; Gal4-VP16 ctr: 12; NR2F2 inh conf: 52*

Results for CCN(CC)P(=O)(NC(=O)C(Cl)(Cl)Cl)N(CC)CC.[Cl-].[Cl-].[Cl-].[Nd+3] ?
COUP-TFII inh: 1; LRH-1 inv ag: 17; SRC2 inh: 4; NCOA1 inh: -3; GalR3 antagonist: -3; SRC3 inh: -12

What do the screens show for `CCOP(=O)(OCC)/C(C#N)=C/c1ccc(Br)cc1`?
COUP-TFII inh: -4; LRH-1 inv ag: -2; SRC2 inh: 12; NCOA1 inh: 3; GalR3 antagonist: -10; SRC3 inh: -6

What do the screens show for `CC(C)(O)/C=C/C(=O)C(C)(O)C1C(O)CC2(C)C3CC=C4C(C=C(O)C(=O)C4(C)C)C3(C)C(=O)CC12C` (stereo unspecified)?
COUP-TFII inh: 44*; LRH-1 inv ag: 72; SRC2 inh: 75*; NCOA1 inh: 2; GalR3 antagonist: -1; SRC3 inh: 67*; Gal4-VP16 ctr: 61*; NR2F2 inh conf: 65*

Results for C=Cc1cc(OC)c2c(c1)c(=O)oc1c2cc(OC)c2c(O)ccc(C3OC(C)C(O)C(C)(O)C3O)c21 (stereo unspecified) ?
COUP-TFII inh: 59*; LRH-1 inv ag: 27; SRC2 inh: 66*; NCOA1 inh: 34; GalR3 antagonist: -5; SRC3 inh: 38; Gal4-VP16 ctr: 24*; NR2F2 inh conf: 26

What do the screens show for `CCOC(=O)[C@]12Cc3cc(Cl)ccc3[C@H]1N(C(C)C)C(=O)c1ccccc12`?
COUP-TFII inh: 41*; LRH-1 inv ag: 34; SRC2 inh: -4; GalR3 antagonist: -8; Gal4-VP16 ctr: 21*; NR2F2 inh conf: 53*

What do the screens show for `COc1ccccc1-n1c(-c2ccc(C)cc2)nc2ccccc2c1=O`?
COUP-TFII inh: -5; LRH-1 inv ag: 1; SRC2 inh: -32; NCOA1 inh: -12; GalR3 antagonist: -7; SRC3 inh: 6

How did CCOC(=O)[C@]12Cc3cc4ccccc4cc3[C@H]1N(Cc1ccccc1)C(=O)c1cc(OC)ccc12 do in these assays?
COUP-TFII inh: 4; LRH-1 inv ag: 34; SRC2 inh: -9; GalR3 antagonist: -6

Results for CCCCN=C[C@]12CCC(O)CC1(O)CCC1[C@@H]2CC[C@]2(C)[C@H](C3C=CC(=O)O3)CCC12O (stereo partly specified) ?
COUP-TFII inh: 63*; LRH-1 inv ag: 97*; SRC2 inh: 42; NCOA1 inh: 78*; GalR3 antagonist: 8; SRC3 inh: 80*; Gal4-VP16 ctr: 39*; NR2F2 inh conf: 69*

What do the screens show for `O=C1NCN(c2ccccc2)C12CCN(C(CCc1ccccc1)c1nnnn1-c1ccc3c(c1)OCCO3)CC2` (stereo unspecified)?
COUP-TFII inh: -2; LRH-1 inv ag: 12; SRC2 inh: -1; NCOA1 inh: 16; GalR3 antagonist: -1; SRC3 inh: 13

What do the screens show for `COc1ccc(OC)c(-n2c(O)c(C=Nc3c(C)n(C)n(-c4ccccc4)c3=O)c(=O)[nH]c2=S)c1`?
COUP-TFII inh: 1; LRH-1 inv ag: 13; SRC2 inh: 1; NCOA1 inh: -23; GalR3 antagonist: -2; SRC3 inh: -1

How did Nc1ccc2nonc2c1[N+](=O)[O-] do in these assays?
COUP-TFII inh: 1; LRH-1 inv ag: -8; SRC2 inh: 25; NCOA1 inh: -45; GalR3 antagonist: -4; SRC3 inh: 6

How did CC(=O)O[C@@H]1CC[C@]2(C)C3CC[C@@]4(C)C(C[C@@H](O)[C@@H]4O)C3[C@@H](OC(C)=O)C[C@H]2C1 (stereo partly specified) do in these assays?
COUP-TFII inh: 2; LRH-1 inv ag: -7; SRC2 inh: -35; NCOA1 inh: 14; GalR3 antagonist: -7; SRC3 inh: 6

Results for CCN(C=C1CC2C3CC=C4CC(O)CCC4(C)C3CCC2(C)C1=O)CC (stereo unspecified) ?
COUP-TFII inh: 2; LRH-1 inv ag: 5; SRC2 inh: -11; NCOA1 inh: 1; GalR3 antagonist: -2; SRC3 inh: 10
